From PubChem BioAssay
In the library only some 15% were active in any assay of this set; here they are far more common.
ELG1 repair inh: inhibitors of ELG1-dependent DNA repair in HEK293T cells. 2.3% of 330,000 active. HEK293T ELG1-luciferase reporter, luminescence, 16 h; DNA damage induced by 5-fluorouridine. AID 504467. Potency, µM (titrated, usually from 46.1 µM), without a hit: at the top dose activity change, negative = inhibition, usual class: inhibitors; also: nearly all actives have a fitted effect of over 55% in size
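HEK293T cells expressing luciferase-tagged ELG1 (2,000/well) received 5-Fluorouridine plus compound or DMSO for 16 hr at 37 °C. Luciferase was read by ONE-Glo luminescence after 30 min at room temperature.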
ALOX12 inh: inhibitors of human 12S-lipoxygenase ALOX12. AID 1671190. P18054. Potency, µM (titrated, usually from 108 µM), inactives show top-dose activity change, negative = inhibition, hits mostly inhibitors. purified 12hLO, xylenol orange hydroperoxide absorbance. 1.1% of 580,000 active
Target sequence (P18054 whole entry, looked up): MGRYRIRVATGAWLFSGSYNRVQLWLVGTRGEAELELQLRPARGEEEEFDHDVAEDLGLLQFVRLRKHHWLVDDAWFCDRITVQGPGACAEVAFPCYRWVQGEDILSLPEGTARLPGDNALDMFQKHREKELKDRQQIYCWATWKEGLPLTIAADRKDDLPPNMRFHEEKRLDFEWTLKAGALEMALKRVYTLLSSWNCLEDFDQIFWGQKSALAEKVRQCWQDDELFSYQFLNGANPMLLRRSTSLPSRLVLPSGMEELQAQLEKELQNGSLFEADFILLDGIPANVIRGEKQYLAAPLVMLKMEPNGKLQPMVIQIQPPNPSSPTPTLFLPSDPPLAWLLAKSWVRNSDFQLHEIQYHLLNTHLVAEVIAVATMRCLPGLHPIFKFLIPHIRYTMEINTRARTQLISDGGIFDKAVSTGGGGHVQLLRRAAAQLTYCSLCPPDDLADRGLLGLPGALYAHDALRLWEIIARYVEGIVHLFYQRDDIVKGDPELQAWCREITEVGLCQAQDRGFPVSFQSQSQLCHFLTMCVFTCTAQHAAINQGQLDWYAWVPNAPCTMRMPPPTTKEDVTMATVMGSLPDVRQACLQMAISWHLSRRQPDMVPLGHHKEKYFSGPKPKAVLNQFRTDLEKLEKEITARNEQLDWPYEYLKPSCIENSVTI
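Purified human 12hLO (150 nM final) in 25 mM Hepes, 0.01% Triton X-100, pH 7.0 was preincubated 15 min at room temperature with compound. Then 40 uM arachidonic acid was added, 30 min. Hydroperoxide was read by Fe-XO absorbance ratio 573/405 nm.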
TDP1 cell noCPT: qHTS for Inhibitors of human tyrosyl-DNA phosphodiesterase 1 (TDP1): qHTS in cells in absence of CPT | 15% of 420,000 active | Potency, µM (series often up to 46.2 µM), inactives show at the top dose activity change, negative = growth inhibition, actives largely listed as inhibitors | AID 686978, 2013 | DT40 Tdp1-/- hTDP1 cells, no CPT, ATP luminescence, 48 h; also: nearly all actives have a fitted effect of over 55% in size
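Chicken DT40 Tdp1-/- cells complemented with human TDP1, screened without camptothecin (DMSO vehicle only), 400 cells/well. Compounds pin-transferred, cells incubated at 37 °C for at least 48 hr. Growth read as ATP-dependent luminescence (CellTiter-Glo, 30 min at RT).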
TDP1 cell CPT: DT40-hTDP1 cell growth loss with CPT; 12% of 420,000 active; chicken DT40 Tdp1-/-;hTDP1 cells + 20 nM CPT, ATP luminescence, 48 h; Potency, µM (series often up to 46.2 µM), inactives show at the top dose activity change, negative = growth inhibition, usual class: inhibitors; also: nearly all actives have a fitted effect of over 55% in size
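Chicken DT40 Tdp1-/- cells stably complemented with human TDP1 were seeded at 400 cells/well in medium containing 20 nM camptothecin, exposed to pin-transferred compounds, and grown at 37 °C for at least 48 hr. Viability was read as ATP luminescence.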
RORgamma inh: inhibitors of mouse ROR gamma transcriptional activity; P51450; Drosophila S2 Gal4-RORgamma UAS-luciferase reporter, 20 h; Potency, µM (titrated, usually from 53.6 µM), for inactives: at the highest dose activity change, negative = inhibition, actives largely listed as inhibitors; 5.4% of 310,000 active; also: nearly all actives have a fitted effect of over 60% in size
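Read-out: Photinus luciferase luminescence; inhibitors lower reporter signal. Insect Schneider cells with Gal4-ROR gamma fusion under metallothionein promoter, UAS reporter; 700 uM final copper sulfate induction, 20 hr, ambient temperature.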
VP16 counter: Gal4-VP16 reporter inhibition counter-screen; Potency, µM (highest dose often 53.6 µM), without a hit: at the top dose activity, negative = inhibition, usual class: inhibitors; AID 2546; 3.5% of 310,000 active; Drosophila S2 Gal4-VP16 UAS-luciferase, luminescence, 20 h;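 also: Gal4-VP16 expression switched on by copper sulfate through the metallothionein promoter; nearly all actives have a fitted effect of over 50% in size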
Active calls of the source: *; ? = inconclusive; . = no result given; ! = a repeat was not active. Calls follow the shape of the dose curve; as a rule, active = well fitted curve in the direction sought with a large enough effect; inconclusive = small, poorly fitted or top-dose-only effect, or another doubt; inactive = no such curve, though single readings can be large; an effect the other way counts as inactive or inconclusive. % is scaled to controls: 0 for no effect and ±100 for the full control effect; potency is read from the fitted curve at half-maximal effect.

SMILES | ELG1 repair inh | ALOX12 inh | TDP1 cell noCPT | TDP1 cell CPT | RORgamma inh | VP16 counter
COc1ccc(/C=N/Nc2nc(-c3cccnc3)nc3ccccc23)cc1OC | 6.51µM* | 484.3% | 3.66µM* | 16.4µM* | -10.6% | -9.5%
Cc1ccc(N2C(=O)CC(Sc3ncn[nH]3)C2=O)cc1C (centres undefined) | -7.4% | 0.0% | 5.17µM* | 4.61µM* | ? | ?
CCCCCCOC(=O)C(C#N)c1nc2ccccc2nc1N1CCOCC1 (centres undefined) | ? | -27.3% | 18.4µM* | ? | -31.8% | 0.5%
O=C(Nc1cccc(C(F)(F)F)c1)N1CCN(C(=O)Nc2cccc(C(F)(F)F)c2)CC1 | -2.7% | 0.0% | -8.8% | -10.1% | 28.1% | -6.0%
CCc1ccc(-c2nc(CSCC(=O)NCC(OC)OC)c(C)o2)cc1 | . | -1.0% | . | . | . | .
O=C(Nc1ccc(F)c(Cl)c1)c1cc(S(=O)(=O)N2CCCc3ccccc32)ccc1F | . | ? | 14.6µM* | 13µM* | . | .
COc1cccc(Cc2nc3ccccc3nc2SCC(=O)Nc2cccc(OC)c2)c1 | . | -8.2% | . | . | . | .
Cc1cccc(NC(=O)CN2CCN(C(=O)c3cccc(-n4cnnn4)c3)CC2)c1C | 11.7% | 201.5% | -19.9% | ? | . | .
CC(C)CNC(=O)CSc1ccc2ccccc2n1 | . | 9.5% | . | . | . | .
O=C(CCc1ncc(-c2ccccc2)o1)Nc1ccc(N2CCOCC2)cc1N1CCOCC1 | . | -42.3% | . | . | . | .
O=C(NCc1cccs1)c1ccc(CSc2nc3ccncc3n2Cc2ccccc2)cc1 | . | 0.1% | 18.4µM* | ? | . | .
O=C1/C(=C/c2ccccc2)COc2ccccc21 | . | 13.4% | . | . | . | .
C[C@@H]1CC=C[C@H]2[C@H]1C(=O)N(Cc1ccccc1)[C@H]2c1ccc(-c2cc3ccccc3s2)cc1F | ? | -7.7% | 14.6µM* | 16.4µM* | 32.6% | 2.2%
COC[C@H]1NC(=O)CC[C@H]1C(=O)Nc1cc(C)ccc1OC | . | 69.6% | . | . | . | .
CCN(C(=O)c1cc2c(s1)-c1ccccc1SC2)c1ccccc1C | . | -7.9% | . | . | . | .
CC(=O)N(Cc1ccccc1)Cc1cc2ccccc2[nH]c1=O | . | 1.4% | . | . | . | .
O=C(Cn1c(=O)oc2cc(S(=O)(=O)N3CCCC3)ccc21)Nc1ccccc1Br | -18.5% | . | -20.9% | ? | 44.0% | -3.6%
COc1ccccc1-c1cnc(C(O)c2ccccc2)[nH]1 (centres undefined) | . | -6.5% | ? | -25.9% | . | .
COC(=O)c1ccc2c(c1)C(=O)/C(=C/c1ccc(O)cc1)O2 | ? | -17.0% | ? | ? | 0.224µM* | 1.58µM*
O=C1CCSc2ccc(C(=O)NNC(=S)NCc3ccccc3)cc2N1 | . | 13.9% | . | . | . | .
CCC(C(=O)Nc1cccc(C(C)=O)c1)n1cnc2ccccc2c1=O (centres undefined) | . | -23.1% | . | . | . | .
CC(=O)N1CCN(C(=O)c2cc3ccc(F)cc3nc2C)CC1 | . | 58.7% | . | . | . | .
COc1ccccc1CNC(=O)CCC[C@H]1NC[C@@H]2C[C@H]1CN(Cc1ccccc1)C2 | . | 10µM* | . | . | . | .
O=C(c1ccc(S(=O)(=O)Nc2ccc(F)cc2)cc1)N1CCN(c2ccccn2)CC1 | 16.4µM* | -13.5% | 18.4µM* | ? | -17.4% | ?
Cc1cccc(CSCc2ccc(C(=O)NCCc3ccccc3)o2)c1 | . | -24.7% | 13µM* | ? | . | .
SMILES | ELG1 repair inh | ALOX12 inh | TDP1 cell noCPT | TDP1 cell CPT | RORgamma inh | VP16 counter
N#Cc1c(N)nc(N)nc1Nc1ccc(Br)cc1 | ? | -22.4% | 14.6µM* | ? | -9.1% | 1.5%
Cc1nc(-c2ccccc2)c(-c2ccccc2)s1 | . | 17.0% | . | . | . | .
Cc1ccc(NC(=O)c2cc3c(s2)CCCC3)cc1S(=O)(=O)Nc1ccccc1Cl | 23.1µM* | -6.0% | 23.1µM* | 16.4µM* | ? | -1.4%
COc1ccc(CCC(=O)Nc2ccc(-c3noc(-c4ccc(OC)c(OC)c4)n3)cc2)cc1 | ? | -8.6% | ? | -28.0% | 23.3% | -14.9%
COCCCNC(=O)c1ccc2c(=O)n(CC3CCCO3)c(=S)[nH]c2c1 (centres undefined) | -1.2% | -30.1% | -12.6% | -15.2% | -23.2% | -9.0%
CCn1c(-c2cc(Br)ccc2O)n[nH]c1=S | . | 44.7µM* | -20.8% | -8.7% | . | .
COc1ccc(CCNS(=O)(=O)c2cccc(C(=O)O)c2)cc1OC | 7.6% | ? | 16.4µM* | 20.6µM* | -6.9% | -3.2%
Fc1ccc(-c2noc3ncnc(NCc4ccc(Cl)cc4)c23)cc1 | . | -14.9% | ? | ? | . | .
Cc1cc(NS(=O)(=O)c2ccc(NC(=O)Nc3ccccc3)cc2)no1 | 4.9% | 6.8% | -3.3% | -17.8% | -14.1% | 1.1%
C/C(=N\NC(=O)CCC(=O)NCc1ccccc1)c1ccc(Cl)cc1 | . | 27.4% | . | . | . | .
COC(=O)[C@]1(Cc2ccccc2)N[C@H](CN(C)S(=O)(=O)c2ccc(C)cc2)[C@@H]2C(=O)N(Cc3ccccc3)C(=O)[C@@H]21 | ? | -1.8% | -29.2% | ? | . | .
CCc1ccc(Nc2nnc(SCC(=O)Nc3cccnc3Cl)s2)cc1 | -21.4% | -21.1% | -1.9% | -6.2% | 11.2µM* | ?
O=c1n(-c2ccncc2)nc2n1CCN([S+](=O)([O-])c1cccs1)C2 | . | 57.9% | . | . | . | .
COc1ccc(C(CCN2CCOCC2)c2c(OC)cc(OC)c3ccc(=O)oc23)cc1 (centres undefined) | ? | -13.2% | 20.6µM* | ? | . | .
CCOc1ccc(S(=O)(=O)NCc2ccccn2)cc1NC(=O)c1ccccc1 | ? | 0.4% | 1.3µM* | 1.3µM* | . | .
COc1cc2nc(N3CCCN(C)CC3)nc(NC3CCN(C)CC3)c2cc1OC | . | . | 17.8µM* | 12.6µM* | . | .
CCOc1cc(C(=O)N(C)Cc2cc3cc(OC)ccc3[nH]c2=O)cc(OCC)c1OCC | ? | 2µM*! | -29.6% | 8.7% | 20.0% | 2.4%
CCN(CC)C(=O)C1=C(C)N(Cc2ccccc2)C(=O)C(CC(=O)NCc2cccc3ccccc23)C1 (centres undefined) | . | 21.2% | 18.4µM* | ? | . | .
Cc1cccn2c(=O)c3cc(C(=O)NCC4CCCO4)c(=N)n(Cc4cccnc4)c3nc12 (centres undefined) | -14.7% | 0.0% | 25.9µM* | 18.4µM* | -32.4% | -1.6%
CN1CCN(c2cc(-c3ccc(F)cc3C(F)(F)F)nc(N)n2)CC1 | . | 41.1% | . | . | . | .
